Compound activity (PubChem BioAssay)
Shown are actives, neighbours in structure and some others; about 10% of the full set was active somewhere.
GPT2 inh: inhibitors of human GPT2 alanine aminotransferase; 100,000 compounds, 0.25% hits; Q8TD30; Recombinant GPT2, coupled pyruvate oxidase/HRP Amplex Red fluorescence; Potency, µM (series often up to 57.7 µM), without a hit: top-dose activity change, negative = inhibition, hits mostly inhibitors; also: nearly all actives have a fitted effect of over 60% in size
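GPT2 10ng/uL, a-KG 250uM, L-Ala 2mM, HEPES pH7.5 + 0.0001% Tween; 30 min RT. Then Amplex mix (PO/HRP/ThPP), 30 min RT dark, fluorescence. AOA 50uM used as positive control.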
NPR1 antag: blocks ANP-stimulated signaling of human Npr1 receptor; AID 1347048; 76,000 compounds, 1.6% hits; Potency, µM (series often up to 46.3 µM), for inactives: at the top dose activity change, negative = inhibition, most hits filed as inhibitors; HEK293 hNpr1 GloSensor cGMP, ANP-stimulated luminescence; calls by dose curve; also: nearly all actives have a fitted effect of over 60% in size
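Compound pre-incubated 30 min at room temperature on GloSensor-loaded HEK293 cells stably carrying hNpr1 and the pGS-40F cGMP biosensor. Stimulation uses hNppA at 0.1 nM final; luminescence is taken at baseline and 20 min post-agonist.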
FLuc inh: blocks purified firefly luciferase enzyme activity. Potency, µM (titrated, usually from 115 µM), most hits filed as inhibitors. 76,000 compounds, 2.5% hits. P08659. purified P. pyralis luciferase, luminescence, biochemical. AID 1347043; also: nearly all actives have a fitted effect of over 65% in size
Target sequence (P08659 whole entry, looked up): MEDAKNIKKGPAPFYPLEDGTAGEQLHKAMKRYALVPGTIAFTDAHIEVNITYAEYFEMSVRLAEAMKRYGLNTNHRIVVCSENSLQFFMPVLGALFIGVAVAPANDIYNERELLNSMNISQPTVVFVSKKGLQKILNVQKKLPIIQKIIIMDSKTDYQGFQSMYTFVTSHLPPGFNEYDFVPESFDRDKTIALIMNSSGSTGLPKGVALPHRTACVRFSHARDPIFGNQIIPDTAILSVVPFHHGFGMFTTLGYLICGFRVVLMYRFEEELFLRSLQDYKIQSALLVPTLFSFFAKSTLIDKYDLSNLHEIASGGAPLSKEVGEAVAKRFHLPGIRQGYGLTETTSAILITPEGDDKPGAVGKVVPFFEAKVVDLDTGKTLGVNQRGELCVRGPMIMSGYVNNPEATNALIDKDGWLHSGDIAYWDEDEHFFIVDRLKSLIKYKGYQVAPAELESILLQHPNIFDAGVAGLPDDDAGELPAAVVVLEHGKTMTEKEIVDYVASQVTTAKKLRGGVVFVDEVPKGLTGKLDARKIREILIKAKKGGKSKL
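FLuc 10nM, D-luciferin 10uM, ATP 10uM, Mg acetate 10mM, Tris acetate pH 7.5, Tween/BSA; cpd qHTS; enzyme added last; CCD luminescence.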
HEK cytotox: cytotoxic compounds in HEK 293 cells; HEK 293 viability, ATP luminescence (CellTiter-Glo), 48-72 h; Potency, µM (highest dose often 115 µM), without a hit: at the highest dose activity change, negative = cytotoxicity, usual class: inhibitors; 94,000 compounds, 6.6% hits; AID 1345083; also: nearly all actives have a fitted effect of over 60% in size
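250 HEK 293 cells/well; compound by pintool; incubated 48 or 72 hr at 37 degree Celsius; CellTiter-Glo added, 10 min RT, luminescence imaged.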
NIH3T3 tox: cytotoxic compounds in NIH 3T3 cells; NIH 3T3 viability, CellTiter-Glo ATP luminescence, 48-72 h; Potency, µM (titrated, usually from 96.7 µM), for the others: top-dose activity change, negative = cytotoxicity, actives largely listed as inhibitors; 94,000 compounds, 4.3% hits; AID 1345082; also: nearly all actives have a fitted effect of over 55% in size
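Cells were seeded at 400 per well, treated with pin-transferred compound, and kept 48 or 72 hr at 37 °C before CellTiter-Glo addition and luminescence imaging of cellular ATP.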
Active calls of the source: *; i = inactive; ? = inconclusive; . = not tested or not shown; [ ] = remark or other dose. Unless noted, calls follow the shape of the dose curve; as a rule, active = well fitted curve in the direction sought with a large enough effect; inconclusive = small, poorly fitted or top-dose-only effect, or another doubt; inactive = no such curve, though single readings can be large; an effect the other way counts as inactive or inconclusive. % is scaled to controls: 0 for no effect and ±100 for the full control effect; potency is read from the fitted curve at half-maximal effect.

SMILES	GPT2 inh	NPR1 antag	FLuc inh	HEK cytotox	NIH3T3 tox
CCOc1ccccc1C(=O)NC1CCN(c2cc(-c3ccc(OC)cc3)[nH]n2)C1 (centres undefined)	-8%	-19%	i	?	35µM*
O=[S+]([O-])(NC1CCN(c2ccnc3ccnn23)C1)c1ccccc1 (centres undefined)	i	.	.	?	?
O=C(N1CCC(Cc2nc(C3CCOCC3)no2)CC1)C1(c2ccccc2)CC1	i	-15%	i	-2%	-17%
CN1C[C@H](C(=O)NCc2ccccc2)C[C@H]1c1cccc(C(F)(F)F)c1	4%[88.5 µM]	5%[70.6 µM]	i	?	?
O=C(Nc1ccccc1F)NC1CCN(Cc2cccc(-c3ccc(F)c(F)c3)c2)CC1	.	.	.	?	11µM*
CCOc1ccc2c(n1)CCN(C(=O)NCC(C)C)C2	3%	6%	?	-17%	-20%
COc1cccc(CN2Cc3nc(-c4cc5ccccc5o4)ccc3OCC2=O)c1	-9%[88.5 µM]	-15%[70.6 µM]	i	79µM*	?
CCOc1ccccc1C(=O)NC1CCN(c2cc(-c3ccc(OC)cc3)[nH]n2)CC1	i	-19%	i	?	35µM*
O=C(Nc1ccccc1)N1Cc2[nH]cnc2C[C@H]1c1nc(-c2ccc(Cl)cc2)no1	-7%[88.5 µM]	?	45µM*	100µM*	?
C[C@@H]1CN(c2cc(C3CC3)ncn2)C[C@@]1(O)C1CCC1	-30%	3%	i	?	-22%
CC(C)Cn1c(=O)c(C(=O)NCc2ccccc2F)nc2cccnc21	i	.	.	?	?
FC(F)(F)c1ccc2nc([C@H]3CCN(Cc4ccccn4)C3)[nH]c2c1	-9%[88.5 µM]	0%[70.6 µM]	?	45µM*	?
CC(C)C[C@@H]1N[C@H](C(=O)NCCN(C)C)Cc2cn(CC3CC3)c3cccc1c23	4%[88.5 µM]	-1%[70.6 µM]	i	32µM*	32µM*
COc1ccc(OC)c(CN2CCNc3cc(-c4ccccc4)ncc3C2)c1	i	-6%[70.6 µM]	40µM*	112µM*	?
COCCOCC(=O)N1CCC2(CC1)CC(N(C1CC1)S(C)(=O)=O)CCO2 (centres undefined)	?	.	.	-1%	-18%
COc1cccc(CCC2CCCN(C(=O)c3ccsc3)C2)c1 (centres undefined)	i	1%	i	?	?
O=C(Nc1ccc(Oc2ccccc2)cc1)O[C@@H]1CO[C@H]2[C@@H]1OC[C@@H]2NC(=O)c1cnccn1	i	-25%	i	?	-9%
CNC(=O)c1ccc(CNc2cc(C3CC(O)C3)nc(N)n2)o1 (centres undefined)	i	2%	i	i	-7%
COc1ccc(-c2cc(C[C@H]3CNCC[C@H]3CC(=O)NCc3ccc(OC)c(OC)c3)no2)cc1	-8%	1%	i	-29%	?
COc1ccc(C(=O)N2CCC3(CC2)CC(C(C)C)=NO3)cc1	i	-7%[70.6 µM]	i	-19%[172 µM]	100µM*
O=C(NC1C[C@H]2CC[C@@H](C1)N2C(=O)C1CCCCC1)c1ccc(F)cc1 (some centres undefined)	i	.	.	3%	-34%
CCCC(C)N1CC2(CCN(C(=O)Cn3nc(C)cc3C)CC2)OC1=O (centres undefined)	0%[11.5 µM]	6%	i	i	i
Cc1ccc(C2Cn3nnc(C(=O)N4CCN(C(=O)c5cccc(F)c5)CC4)c3CO2)cc1 (centres undefined)	i	-20%	i	?	-22%
O=C(NC1CCCN(c2cc(-c3ccc(F)cc3)[nH]n2)C1)c1ccncc1 (centres undefined)	-17%	-11%	40µM*	?	-6%
COc1ncc(-c2nccc3c(=O)cc(N(C)c4ccccc4)oc23)cn1	-3%[88.5 µM]	1%[70.6 µM]	i	-26%[172 µM]	32µM*
CCc1cc(=O)n(CC(=O)N2CCN(c3ccccc3F)CC2)c(N2CCOCC2)n1	i	-24%	i	40µM*	?
CC1=C[C@@H](CNS(=O)(=O)c2cccc(C#N)c2)[C@H](C(C)C)C[C@H]1CC(=O)NCc1cccnc1	?	-3%	i	-9%	-6%
